# Compounds with a hit are over-represented: about 3.6% of the library has one in this group of screens.
# VDR inh – Inhibitors of the vitamin D receptor (VDR): qHTS | hit rate 0.93% among 400,000 | AID 504847, 2011 | Vitamin D3 receptor (Homo sapiens), P11473 | Potency, µM, for inactives: max response, negative = inhibition, most hits filed as inhibitors | VDR-SRC2-3 peptide fluorescence polarization, 2 h; also: potency is read from the fitted curve at half-maximal effect; % is scaled to controls: 0 for no effect and ±100 for the full control effect
#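 Signal is fluorescence polarization, reporting how far test compounds block the interaction of VDR with the SRC2-3 coregulator peptide after a 2 h room-temperature incubation.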
# Rango release inh – qHTS Assay for Inhibitors of RanGTP induced Rango (Ran-regulated importin-beta cargo) - Importin beta complex dissociation; Snurportin-1 (Homo sapiens) + GTP-binding nuclear protein Ran (Homo sapiens) + Importin …; Biochemical FRET Rango-importin beta, RanGTP-induced dissociation; Potency, µM (highest dose often 46.1 µM), inactives show top-dose activity change, negative = inhibition; hit rate 0.071% among 340,000; calls by dose curve; also: potency is read from the fitted curve at half-maximal effect; % of control where 0% means no effect; nearly all actives have a fitted effect of over 45% in size
#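 Rango (0.1 uM)–importin beta (0.25 uM) complex; RanGTP-RCC1 trigger; 45 min RT; CFP/YFP FRET read.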
# GCN5L2 inh – qHTS Assay for Inhibitors of GCN5L2. GCN5L2 HAT assay, ThioGlo1 CoA-SH fluorescence. Potency, µM (highest dose often 58.9 µM), inactives show at the top dose activity change, negative = inhibition, hits mostly inhibitors. hit rate 0.21% among 390,000. AID 504327, 2011; also: potency is read from the fitted curve at half-maximal effect; % is scaled to controls: 0 for no effect and ±100 for the full control effect
#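 qHTS, 1536-well. 20nM enzyme, pH 7.5 HEPES/EDTA/Tween-20 buffer; 15 min compound preinc., RT. Start: 75uM H3(1-25), 70uM AcCoA, 50uM ThioGlo1. Read Ex340/Em540 at t=0 (autofluorescence flag) and t=20 min.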
# PI5P4Ka inh – qHTS for Inhibitors of phosphatidylinositol 5-phosphate 4-kinase (PI5P4K) | Phosphatidylinositol 5-phosphate 4-kinase type-2 alpha (Homo sapiens), P48426 | PI5P4Kalpha enzyme, ADP-Glo luminescence, 60 min; hits give low values | max response, % | hit rate 1.2% among 330,000 | AID 652105, 2013; active = max response of -50% or lower; inconclusive = between -30% and -50%; inactive = -30% or higher; also: value at the top dose of about 77 µM; % is scaled to controls: 0 for no effect and ±100 for the full control effect
# Target sequence (P48426 whole entry, looked up): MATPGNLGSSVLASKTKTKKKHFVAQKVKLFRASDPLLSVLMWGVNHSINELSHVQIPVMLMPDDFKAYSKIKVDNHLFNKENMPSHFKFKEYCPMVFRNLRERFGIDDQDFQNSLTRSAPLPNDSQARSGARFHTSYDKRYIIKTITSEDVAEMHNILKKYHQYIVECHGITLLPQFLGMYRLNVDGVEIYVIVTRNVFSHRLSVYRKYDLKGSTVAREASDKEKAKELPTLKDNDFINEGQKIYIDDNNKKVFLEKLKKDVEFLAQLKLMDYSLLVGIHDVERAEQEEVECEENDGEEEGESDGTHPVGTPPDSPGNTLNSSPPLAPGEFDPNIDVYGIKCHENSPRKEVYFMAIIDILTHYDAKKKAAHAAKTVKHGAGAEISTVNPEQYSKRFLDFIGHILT
#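 ADP-Glo luminescence end-point after a 60 min room-temperature kinase reaction. PI5P4Kalpha and substrate in HEPES pH 7.4 buffer with EGTA, 0.1% CHAPS and 5% DMSO; ATP at 5 microM final.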
# Rango complex inh – qHTS Assay for Inhibitors of Rango (Ran-regulated importin-beta cargo) - Importin beta complex formation | Potency, µM (highest dose often 92.2 µM), for inactives: top-dose inhibition of complex formation | hit rate 0.031% among 340,000 | Rango CFP/YFP FRET sensor + importin beta, 45 min | AID 540263, 2011; calls by dose curve;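 also: potency is read from the fitted curve at half-maximal effect; 0% = DMSO wells and 100% = buffer wells lacking importin beta; nearly all actives have a fitted effect of over 15% in size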
#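 FRET biosensor (snurportin 1 IBB flanked by EYFP and cerulean), 50 nM, with compound 5 min, then 0.125 microM importin beta in PBS, 1 mM DTT, 0.02% Tween-20, 0.1% BSA. CFP/YFP ratio read after 45 min at room temperature; pre-read flags interference.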
# PLK1 PBD inh – qHTS for Inhibitors of PLK1-PDB (polo-like kinase 1 - polo-box domain): Primary Screen | Potency, µM, for the others: max response, negative = inhibition, hits mostly inhibitors | Plk1 PBD binding of FITC phosphopeptide, fluorescence polarization | Serine/threonine-protein kinase PLK1 (Homo sapiens), P53350 | hit rate 2.8% among 360,000 | AID 720504, 2013; also: potency is read from the fitted curve at half-maximal effect; series mostly up to about 57 µM; % is scaled to controls: 0 for no effect and ±100 for the full control effect; nearly all actives have a fitted effect of over 65% in size
# An asterisk follows results filed as active; ? = inconclusive; . = not tested or not shown. Unless noted, calls follow the shape of the dose curve; as a rule, active = well fitted curve in the direction sought with a large enough effect; inconclusive = small, poorly fitted or top-dose-only effect, or another doubt; inactive = no such curve, though single readings can be large; an effect the other way counts as inactive or inconclusive.
SMILES,VDR inh,Rango release inh,GCN5L2 inh,PI5P4Ka inh,Rango complex inh,PLK1 PBD inh
CC(C)C(=O)NC(=S)Nc1sc2c(c1C(N)=O)CCCC2,?,-2%,-14%,-54*,-1%,19µM*
COc1ccc(-c2nc(-c3ccccc3)c(Nc3c(C)cccc3C)o2)cc1,-1%,.,.,.,.,.
O=C(O)C(=Cc1ccncc1)c1cccc2ccccc12,.,.,.,-2,.,-6%
O=C(COc1ccccc1Cl)N(Cc1cccc(F)c1)C1CCS(=O)(=O)C1 (stereo not drawn),-5%,.,-8%,.,.,.
c1cncc(-c2nn3c(Cn4cnc5ccccc54)nnc3s2)c1,-99%,-6%,-17%,.,1%,4.7µM*
Cc1cccc(CNC(=O)CCCn2c(=O)c3cccn3c3ccc(F)cc32)c1,-3%,.,-8%,.,.,.
Oc1ccc(COC2CCCC2)c2cccnc12,.,.,-9%,.,.,.
O=C(CSc1c2c(nc3cc(Cl)ccc13)CCCC2)NCCN1CCOCC1,?,3%,-2%,2,0%,-7%
COc1ccc(Br)cc1CNC(=O)c1nn(-c2ccc(C)cc2)c(=O)c2c1c1ccccc1n2C,-8%,.,-1%,.,.,.
Oc1ccc(NCc2ccc(OCc3ccccc3)cc2)cc1,89µM*,-2%,-10%,-21,4%,-9%
CCOC(=O)c1c(-c2cc(OC)c(OC)c(OC)c2)csc1NC(=O)c1ccccc1,.,.,.,10,.,-5%
COC(=O)N1C(=O)[C@](c2ccc(Cl)cc2)(C(C)C)N1C(=O)OC,?,-5%,-4%,6,-2%,24µM*
Cc1ccc(S(=O)(=O)NCCC(=O)Nc2ccc(C)cc2C(=O)c2ccccc2)cc1,?,-15%,0%,-13,-1%,27µM*
Cc1ccc(C(=O)OCC(=O)Nc2ccccc2Cl)c(O)c1,?,-4%,2%,-17,-2%,9.5µM*
CC(=O)N(C)Cc1ccc(C(=O)CCl)cc1,-19%,-19%,-4%,0,-1%,5.3µM*
CCCCN(C(=O)CN1CC(C)OC(C)C1)c1c(N)n(CC(C)C)c(=O)[nH]c1=O (stereo not drawn),-17%,9%,-2%,10,-1%,-8%
CC1=C(C(=O)Nc2ccccc2)C(c2cccn2C)n2ncnc2N1 (stereo not drawn),14%,.,1%,.,.,.
CCOC(=O)C1=C(C)OC2(O)c3ccccc3C(=O)C12O (stereo not drawn),5µM*,-10%,-4%,0,0%,-20%
O=C1CC(c2ccc(Cl)cc2)Sc2nc(-c3ccc(F)cc3)nn21 (stereo not drawn),-6%,.,-7%,.,.,.
CN1CCN(NS(=O)(=O)c2cccs2)CC1,-20%,-2%,2%,-7,0%,9.5µM*
Cc1ccc2c(c1)c1c(c(=O)n(Cc3ccccc3)c(=O)n1Cc1ccccc1F)n2C,4%,.,1%,.,.,.
CC(C)Cn1c(SCC(=O)Nc2ccc3[nH]c(=O)[nH]c3c2)nc2ccccc2c1=O,13%,28%,-10%,-20,-1%,2%
COc1ccccc1CNC(=O)CCNS(=O)(=O)c1cc(Br)cnc1N,-23%,10%,-9%,-12,0%,27µM*
COc1ccc(Br)cc1CNc1ccc2[nH]c(=O)[nH]c2c1,16%,2%,-3%,0,3%,-5%
N#Cc1c(-c2ccccc2)cc(-c2ccccc2)nc1SCCC(=O)O,?,-5%,-21%,-20,7%,21µM*
SMILES,VDR inh,Rango release inh,GCN5L2 inh,PI5P4Ka inh,Rango complex inh,PLK1 PBD inh
CCOC(=O)c1sc(N2C(=O)C(O)=C(C(=O)c3ccco3)C2c2cccc([N+](=O)[O-])c2)nc1C (stereo not drawn),71µM*,-6%,?,-68*,?,30µM*
CCOC(=O)c1cc(-c2ccccc2)sc1NC(=O)COC,-16%,26%,-1%,2,-4%,-18%
Cc1ccc(N2CC(NC(=O)c3cccs3)CC2=O)cc1C (stereo not drawn),5%,.,-10%,.,.,.
Cc1ccc(C2NC(=O)CCC2[N+](=O)[O-])cc1 (stereo not drawn),?,0%,-2%,-13,1%,19µM*
CC(C)CS(=O)(=O)c1oc(-c2ccc(F)cc2)nc1S(=O)(=O)c1ccccc1,?,.,-9%,.,.,.
Cc1cc(=O)oc2cc(NS(=O)(=O)c3ccccc3)ccc12,-5%,16µM*,-24%,-1,-11%,6%
CCOc1ccccc1/C=N/n1c(C2CCCCC2)n[nH]c1=S,-14%,5%,-9%,-2,2%,?
Cc1ccc(CN2CCC(CO)(CC3CCCCO3)CC2)o1 (stereo not drawn),21%,-7%,5%,-2,-1%,-6%
COc1cccc(C(=O)NC(c2ccccc2)C2CCCC2)c1 (stereo not drawn),-25%,-1%,-11%,?,-2%,11µM*
O=C(c1ccco1)n1nc(-c2ccccc2)nc1NCc1ccc(F)cc1,13%,.,-2%,.,.,.
NC(=O)C1CC(=O)N(c2ccc(OCc3ccc(Cl)cc3)cc2)C1 (stereo not drawn),?,-1%,4%,-19,0%,6µM*
O=C(CSc1nc2ccccc2s1)N1CCCCC1,0%,0%,-19%,.,-2%,15µM*
S=c1nc[nH]c2c1ncn2-c1ccc(Cl)cc1,?,-2%,.,?,-3%,6µM*
N#CC1=C2SCC(O)(c3ccccc3)N2C(=O)CC1c1cccs1 (stereo not drawn),-7%,0%,-16%,.,7%,-10%
Cc1nn(CC(=O)Nc2cccc(C(F)(F)F)c2)c(=O)c2cccn12,-30%,-7%,-2%,-11,0%,27µM*
Cn1ncc([N+](=O)[O-])c1C(=O)Nc1ccccc1C(=O)O,-4%,-9%,-5%,-52*,0%,-6%
Cn1nc(-c2cccnc2)nc2c(=O)n(C)c(=O)nc1-2,-8%,.,.,.,.,.
Cc1cccc(-c2nc(CCNC(=O)c3ccccc3Br)cs2)c1,7%,.,5%,.,.,.
